Where “and” joins values, the source holds several entries; their conditions need not be identical. Identical values can stand only once. Results filed as inconclusive are left out. A structure can be active in one record and inactive in another. Calls of active or inactive are those of the source. The call rests on the fitted dose curve; in most records, active means well fitted curve in the direction sought with a large enough effect in the repeat runs; inconclusive means weak or mixed curves; inactive means no such curve, though single readings can be large; an effect the other way counts as inactive or inconclusive.
Columns and labels:
[1] = qHTS assay to identify small molecule antagonists of the glucocorticoid receptor (GR) signaling pathway - cell viability counter screen (AID 720693); further: nearly all actives have a fitted effect of over 55% in size; further: potency means the concentration at half of the fitted maximal effect
[2] = qHTS assay for identifying genotoxic compounds that show differential cytotoxicity against isogenic chicken DT40 cell lines with known DNA damage response pathways - Rev3 mutant cell line (AID 743014); further: nearly all actives have a fitted effect of over 55% in size; further: potency means the concentration at half of the fitted maximal effect
[3] = qHTS assay for identifying genotoxic compounds that show differential cytotoxicity against isogenic chicken DT40 cell lines with known DNA damage response pathways - Rad54/Ku70 mutant cell line (AID 743015); further: nearly all actives have a fitted effect of over 60% in size; further: potency means the concentration at half of the fitted maximal effect
[4] = qHTS assay to identify small molecule antagonists of the androgen receptor (AR) signaling pathway - cell viability counter screen (AID 743033; further: nearly all actives have a fitted effect of over 45% in size; further: potency means the concentration at half of the fitted maximal effect)
[5] = qHTS assay to identify small molecule antagonists of the androgen receptor (AR) signaling pathway using the MDA cell line - cell viability counter screen (AID 743041; further: nearly all actives have a fitted effect of over 45% in size; further: potency means the concentration at half of the fitted maximal effect)
How it was run: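 In this qHTS counter assay, fluorescence intensity after CellTiter-Fluor addition indicated viability of MDA-kb2 AR-luc cells given compounds and R1881 for 16 h at 37C.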

[6] = target: Androgen receptor (Homo sapiens) (UniProt P10275); test: qHTS assay to identify small molecule agonists of the androgen receptor (AR) signaling pathway using the MDA cell line (AID 743040; further: nearly all actives have a fitted effect of over 20% in size)
Sequence of Androgen receptor (Homo sapiens) (P10275 whole entry, looked up): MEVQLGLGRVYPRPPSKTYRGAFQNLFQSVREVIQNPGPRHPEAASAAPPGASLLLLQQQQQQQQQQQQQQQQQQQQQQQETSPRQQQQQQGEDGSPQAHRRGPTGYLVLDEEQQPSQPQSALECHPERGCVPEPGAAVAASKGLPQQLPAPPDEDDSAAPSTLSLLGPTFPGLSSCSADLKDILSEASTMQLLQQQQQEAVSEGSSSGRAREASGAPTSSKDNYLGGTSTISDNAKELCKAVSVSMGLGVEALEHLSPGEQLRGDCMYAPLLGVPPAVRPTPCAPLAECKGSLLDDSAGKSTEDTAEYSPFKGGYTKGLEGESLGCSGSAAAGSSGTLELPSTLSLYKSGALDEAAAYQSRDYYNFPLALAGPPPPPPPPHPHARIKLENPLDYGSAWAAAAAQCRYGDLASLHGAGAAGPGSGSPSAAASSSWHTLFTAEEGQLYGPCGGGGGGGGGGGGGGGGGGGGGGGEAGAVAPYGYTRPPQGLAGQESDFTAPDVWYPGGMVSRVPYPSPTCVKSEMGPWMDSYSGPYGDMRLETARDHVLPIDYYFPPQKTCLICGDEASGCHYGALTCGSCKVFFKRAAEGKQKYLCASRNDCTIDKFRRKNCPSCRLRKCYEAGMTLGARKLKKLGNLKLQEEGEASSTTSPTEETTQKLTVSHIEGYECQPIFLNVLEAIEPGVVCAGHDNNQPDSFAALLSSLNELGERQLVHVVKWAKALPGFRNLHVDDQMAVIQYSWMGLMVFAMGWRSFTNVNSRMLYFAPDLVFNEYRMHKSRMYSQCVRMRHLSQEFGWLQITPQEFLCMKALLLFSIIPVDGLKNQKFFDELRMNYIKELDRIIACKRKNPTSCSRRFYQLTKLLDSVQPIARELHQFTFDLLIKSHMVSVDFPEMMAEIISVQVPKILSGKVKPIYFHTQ
How it was run: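 Cell-based luciferase reporter: MDA-kb2, MMTV promoter (AR + GR response elements). 16 h compound exposure at 37C; ONE-Glo, 30 min RT, luminescence.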

[7] = target: Androgen receptor (Homo sapiens) (UniProt P10275); test: qHTS assay to identify small molecule antagonists of the androgen receptor (AR) signaling pathway using the MDA cell line (AID 743042; further: nearly all actives have a fitted effect of over 55% in size)
How it was run: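 MDA-kb2 cells (human breast carcinoma, stably carrying an MMTV-luciferase reporter responsive to AR and GR) were plated at 3,000 cells/well and preincubated 5 hr at 37C, then given compound plus R1881 agonist for 16 h. ONE-Glo luminescence was read.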

Measured: Potency

CC(C)C(Br)C(=O)NC(N)=O (centres undefined)
not listed: [6] | [7]
inactive: all other assays above

CC(C)N(C(=O)SC/C(Cl)=C/Cl)C(C)C
not listed: [6] | [7]
inactive: all other assays above

C#CCO
not listed: [6] | [7]
inactive: all other assays above

CCC[CH2][Sn]([CH2]CCC)([O]C(C)=O)[O]C(C)=O
inactive: [1] | [5]
active: [2] 30.9 µM | [3] 30.9 µM

CC(=O)[O-].CC(=O)[O-].CC(=O)[O-].[Cr+3]
active: [2] 60.9 µM | [3] 19.3 µM
inactive: [1] | [4] | [5]

Cc1cccc(Cc2cnc[nH]2)c1C
inactive: [1] | [3] | [4] | [5]

O.O.O.O.O.O.O=S(=O)([O-])[O-].[Ni+2]
inactive: [1] | [4] | [5]
active: [2] 26.1 µM

Nc1c(Cl)c(Cl)c(Cl)c(Cl)c1Cl
not listed: [2] | [5]
inactive: all other assays above

CNC(=O)/C=C(\C)OP(=O)(OC)OC
not listed: [6] | [7]
inactive: all other assays above

Cc1ccc2cc3c(ccc4ccccc43)c3c2c1CC3
not listed: [6] | [7]
inactive: all other assays above

COC(=O)C(C)N(C(=O)c1ccco1)c1c(C)cccc1C (centres undefined)
inactive: [1] | [4] | [5]
active: [2] 54.4 µM

O=C1C[C@@H]2OCC=C3CN4CC[C@]56c7ccccc7N1[C@H]5[C@H]2[C@H]3C[C@H]46
inactive and 29.8 µM (active): [3]
inactive: [1] | [4] | [5]
inactive and 26.6 µM (active): [2]

COCCC#N
not listed: [6] | [7]
inactive: all other assays above

[C-]1=CC=CC1.[Cl][Zr+2][Cl].c1cc[cH-]c1
not listed: [6] | [7]
inactive: all other assays above

O=C(N[C@H]1N=C(c2ccccc2F)c2cccc3c2N(CC3)C1=O)c1cc2ccccc2[nH]1
active: [3] 29.8 µM
inactive: [1] | [2] | [4] | [5]

CC1(C)C(C=C(Cl)Cl)C1C(=O)OC(C#N)c1ccc(F)c(Oc2ccccc2)c1 (centres undefined)
inactive: [1] | [2] | [4] | [5]

O=C(Nc1ccc(F)cc1F)c1cccnc1Oc1cccc(C(F)(F)F)c1
not listed: [6] | [7]
inactive: all other assays above

COc1nc(C)nc(NC(=O)NS(=O)(=O)c2ccccc2Cl)n1
not listed: [6] | [7]
inactive: all other assays above

CC(=O)[O][Sn]([c]1ccccc1)([c]1ccccc1)[c]1ccccc1
active: [1] 871 nM | [2] 0.172 µM | [3] 0.172 µM | [4] 245 nM | [5] 5.45 µM

COP(=S)(OC)Oc1ccc([N+](=O)[O-])c(C)c1
inactive: [1] | [3] | [4] | [5]

c1ccc(N=NNc2ccccc2)cc1
active: [3] 63.3 µM
inactive: [1] | [4]

CN=C=O
not listed: [6] | [7]
inactive: all other assays above

O=S(=O)(O)F
not listed: [6] | [7]
inactive: all other assays above

CN1C(=O)[C@@H](NC(=O)c2cc3ccccc3[nH]2)N=C(c2ccccc2)c2ccccc21
active: [3] 18.8 µM
inactive: [1] | [4] | [5]

O=C(N[C@@H]1N=C(c2ccccc2F)c2cccc3c2N(CC3)C1=O)c1cc2ccccc2[nH]1
active: [3] 21.1 µM
inactive: [1] | [2] | [4] | [5]

CCCN
not listed: [6] | [7]
inactive: all other assays above

Cc1c([N+](=O)[O-])c(C)c([N+](=O)[O-])c(C(C)(C)C)c1[N+](=O)[O-]
inactive: [1] | [4] | [5]
active: [2] 68.6 µM

CCN(CC)Cc1nccn1-c1ccc([N+](=O)[O-])cc1C(=O)c1ccccc1Cl
active: [2] 29.8 µM
inactive: [1] | [4] | [5]

CCOP(=O)(OCC)Oc1nc(Cl)c(Cl)cc1Cl
active: [3] 60.8 µM
not listed: [2]
inactive: all other assays above

COP(=S)(OC)Oc1nc(Cl)c(Cl)cc1Cl
inactive: [1] | [4] | [5]
active: [2] 61.1 µM

CC(C)C(Nc1ccc(C(F)(F)F)cc1Cl)C(=O)OC(C#N)c1cccc(Oc2ccccc2)c1 (centres undefined)
not listed: [6] | [7]
inactive: all other assays above

— PubChem BioAssay (Tox21)
